According to the supplement of paper PMC10849652:
Targets with a hit are over-represented here; the source holds about 8,800 in all. About 0.5% of all pairs of compound and target were hits.

Experiments:
Test in all cases: log2 fold change, soluble protein after heating vs DMSO (PISA); higher = thermal stabilisation; K562 lysate, 10 uM; active = over 0.2 and 3.5 SD of the protein, either way, in both replicates (recomputed)
[1] = compound: C1CCN(C1)C(=O)NC2=CC=CC(=C2)NC3=NC=C(C(=N3)NCCC4=CN=CN4)Br
Outline: (§1)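 K562 pellets were dounce-homogenised in PBS pH 7.4 containing 1 mM MgCl2, and the crude extract, at 1 mg/mL protein, was exposed to 10 μM compound for 30 min. Aliquots were heated for 3 min across 48°C-58°C, pooled, brought to 0.5% NP-40 at 4°C and spun at 21,000xg for 90 min, with the supernatant taken as soluble protein. TMTpro 16plex LC-MS/MS with equalised channel sums quantified that protein. Values are log-two fold changes in thermal stability relative to solvent controls, taken from duplicates.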

[2] = compound: C1CN(CCC1(CC2=CC=C(C=C2)Cl)N)C3=NC=NC4=C3C=CN4
Outline: as §1

erlotinib = compound: C#Cc1cccc(Nc2ncnc3cc(OCCOC)c(OCCOC)cc23)c1 [erlotinib]
Outline: as §1

[3] = compound: C/C(=N\NC(=O)C1=CC(=CC=C1)S(=O)(=O)N2CCOCC2)/C3=C(C=CC(=C3)Cl)O
Outline: as §1

[4] = compound: C1=CC(=CC=C1C2=NC3=C(N2)C=C(C=C3)C(=O)N)OC4=CC=C(C=C4)Cl
Outline: as §1

[5] = compound: C1=CC2=C(C=CC(=C2)/C=C\3/C(=O)NC(=NCC4=CC=CS4)S3)N=C1
Outline: as §1

[6] = compound: C1=CC2=NC=CN=C2C=C1/C=C/3\C(=O)NC(=O)S3
Outline: as §1

[7] = compound: C1=CC=C2C(=C1)C3=NNC4=CC=CC(=C43)C2=O
Outline: as §1

ibrutinib = compound: C=CC(=O)N1CCC[C@@H](n2nc(-c3ccc(Oc4ccccc4)cc3)c3c(N)ncnc32)C1 [ibrutinib]
Outline: as §1

[8] = compound: CC(=O)c1cnc2ccc(-c3cc(Cl)c(O)c(Cl)c3)nc2c1N[C@H]1CC[C@H](CN(C)C)CC1
Outline: as §1

[9] = compound: CC(C)C1=C2N=C(C=C(N2N=C1)NCC3=CC=CC=C3)NCCCCCCN
Outline: as §1

[10] = compound: CC1=C(C2=C(C=C1)C(=O)C3=CC=CC=C3N2CCCN)C
Outline: as §1

[11] = compound: CC1=C(C=C(C=C1)NC(=O)C2=CC(=CC=C2)C(C)(C)C#N)NC3=CC4=C(C=C3)N=CN(C4=O)C
Outline: as §1

[12] = compound: CC1=CC=C(C=C1)SC2=C3C=C(SC3=CN=C2)C(=O)N
Outline: as §1

[13] = compound: C1=CC=C(C=C1)C2=NC(=C(N2)C3=CC=NC=C3)C4=CC(=C(C=C4)Cl)O
Outline: as §1

IRAK-1-4 Inhibitor I = compound: C1COCCN1CCN2C3=CC=CC=C3N=C2NC(=O)C4=CC(=CC=C4)[N+](=O)[O-] [IRAK-1-4 Inhibitor I]
Outline: as §1

ralimetinib = compound: CC(C)(C)Cn1c(N)nc2ccc(-c3[nH]c(C(C)(C)C)nc3-c3ccc(F)cc3)nc21 [ralimetinib]
Outline: as §1

[14] = compound: CC(C)(O)CC(=O)NCCn1ccc2ncnc(Nc3ccc(Oc4cccc(C(F)(F)F)c4)c(Cl)c3)c21
Outline: as §1

[15] = compound: CC1=C(C(CC(=O)N1)C2=CC=C(C=C2)C(F)(F)F)C(=O)NC3=C(C=C4C(=C3)C=NN4)F
Outline: as §1

[16] = compound: CC1=C(C=C(C=C1)NC(=O)C2=CC(=CC=C2)N(C)C)NC(=O)C3=CC=C(C=C3)O
Outline: as §1

Measured: log2 fold change

ZSCAN21 (UniProt Q9Y5A6)
Chain of UniProt Q9Y5A6 (Q9Y5A6 whole entry, looked up): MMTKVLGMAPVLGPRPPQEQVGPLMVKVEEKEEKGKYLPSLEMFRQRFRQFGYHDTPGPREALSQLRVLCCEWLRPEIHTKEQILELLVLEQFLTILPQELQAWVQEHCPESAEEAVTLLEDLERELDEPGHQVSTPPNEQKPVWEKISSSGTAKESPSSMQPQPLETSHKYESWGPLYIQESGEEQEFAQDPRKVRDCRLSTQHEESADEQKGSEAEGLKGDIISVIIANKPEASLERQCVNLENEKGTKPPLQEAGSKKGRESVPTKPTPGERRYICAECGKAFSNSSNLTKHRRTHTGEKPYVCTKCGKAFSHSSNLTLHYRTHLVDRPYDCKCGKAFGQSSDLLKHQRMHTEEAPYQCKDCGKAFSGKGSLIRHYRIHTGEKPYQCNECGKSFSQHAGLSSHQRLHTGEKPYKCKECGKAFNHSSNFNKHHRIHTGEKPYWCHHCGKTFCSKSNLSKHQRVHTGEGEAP
inactive: [1] -0.022 | [2] 0.037

ULK3 isoform 4 (UniProt Q6PHR2)
Chain of UniProt Q6PHR2 (Q6PHR2 whole entry, looked up): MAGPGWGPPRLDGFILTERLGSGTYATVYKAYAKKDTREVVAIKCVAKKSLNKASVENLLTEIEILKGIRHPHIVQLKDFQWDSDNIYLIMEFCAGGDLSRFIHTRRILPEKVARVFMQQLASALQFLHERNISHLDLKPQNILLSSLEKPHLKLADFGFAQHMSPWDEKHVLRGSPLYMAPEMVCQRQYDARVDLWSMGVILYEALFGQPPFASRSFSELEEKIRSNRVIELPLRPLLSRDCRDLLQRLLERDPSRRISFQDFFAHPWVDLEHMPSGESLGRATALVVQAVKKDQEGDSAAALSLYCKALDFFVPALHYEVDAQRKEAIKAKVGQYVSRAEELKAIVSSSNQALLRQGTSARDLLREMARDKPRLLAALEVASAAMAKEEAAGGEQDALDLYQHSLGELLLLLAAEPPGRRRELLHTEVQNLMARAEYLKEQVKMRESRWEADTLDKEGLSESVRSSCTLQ
inactive: erlotinib 0.156 | [3] 0.149 | [4] -0.008 | [5] -0.151 | [6] -0.053 | [7] 0.177 | [1] 0.179 | [2] 0.01 | ibrutinib -0.08 | [8] -0.024 | [9] -0.091 | [10] -0.06 | [11] 0.094 | [12] 0.08

ZFYVE19 isoform 3 (UniProt Q96K21)
Chain of UniProt Q96K21 (Q96K21 whole entry, looked up): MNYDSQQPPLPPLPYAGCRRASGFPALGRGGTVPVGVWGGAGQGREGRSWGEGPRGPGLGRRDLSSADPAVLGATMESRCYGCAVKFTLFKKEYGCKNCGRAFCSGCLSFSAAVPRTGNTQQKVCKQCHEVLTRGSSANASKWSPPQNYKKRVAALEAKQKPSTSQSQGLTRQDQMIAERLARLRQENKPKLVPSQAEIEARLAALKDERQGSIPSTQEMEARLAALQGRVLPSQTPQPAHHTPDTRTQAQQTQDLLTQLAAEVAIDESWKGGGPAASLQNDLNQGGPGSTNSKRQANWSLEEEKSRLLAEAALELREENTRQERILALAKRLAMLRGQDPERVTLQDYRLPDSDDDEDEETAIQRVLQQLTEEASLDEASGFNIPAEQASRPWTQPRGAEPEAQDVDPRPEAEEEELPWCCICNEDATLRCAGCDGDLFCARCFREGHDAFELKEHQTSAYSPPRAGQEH
inactive: [6] 0.038 | ibrutinib 0.085 | [8] -0.084 | [12] 0.047

WIPI1 (UniProt Q5MNZ9)
Chain of UniProt Q5MNZ9 (Q5MNZ9 whole entry, looked up): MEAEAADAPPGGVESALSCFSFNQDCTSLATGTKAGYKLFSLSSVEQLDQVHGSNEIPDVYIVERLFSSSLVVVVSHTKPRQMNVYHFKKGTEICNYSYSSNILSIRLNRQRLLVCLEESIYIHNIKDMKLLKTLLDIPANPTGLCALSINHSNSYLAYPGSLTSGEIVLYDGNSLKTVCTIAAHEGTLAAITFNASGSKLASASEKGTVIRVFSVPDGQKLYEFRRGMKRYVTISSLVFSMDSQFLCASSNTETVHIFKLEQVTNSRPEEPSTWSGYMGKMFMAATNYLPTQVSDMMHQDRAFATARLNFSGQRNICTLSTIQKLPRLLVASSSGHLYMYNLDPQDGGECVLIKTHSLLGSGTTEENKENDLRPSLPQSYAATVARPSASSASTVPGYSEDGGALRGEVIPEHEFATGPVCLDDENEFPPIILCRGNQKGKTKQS
inactive: erlotinib -0.025 | [4] -0.006 | [6] -0.016 | [13] -0.027 | [1] 0.035 | [2] -0.013 | IRAK-1-4 Inhibitor I -0.007 | ibrutinib 0.098 | [8] -0.062 | ralimetinib 0.002 | [14] 0.019 | [9] -0.008 | [15] 0.1 | [10] -0.023 | [11] -0.005 | [16] -0.009 | [12] -0.033

ZDHHC17 (UniProt Q8IUH5)
Chain of UniProt Q8IUH5 (Q8IUH5 whole entry, looked up): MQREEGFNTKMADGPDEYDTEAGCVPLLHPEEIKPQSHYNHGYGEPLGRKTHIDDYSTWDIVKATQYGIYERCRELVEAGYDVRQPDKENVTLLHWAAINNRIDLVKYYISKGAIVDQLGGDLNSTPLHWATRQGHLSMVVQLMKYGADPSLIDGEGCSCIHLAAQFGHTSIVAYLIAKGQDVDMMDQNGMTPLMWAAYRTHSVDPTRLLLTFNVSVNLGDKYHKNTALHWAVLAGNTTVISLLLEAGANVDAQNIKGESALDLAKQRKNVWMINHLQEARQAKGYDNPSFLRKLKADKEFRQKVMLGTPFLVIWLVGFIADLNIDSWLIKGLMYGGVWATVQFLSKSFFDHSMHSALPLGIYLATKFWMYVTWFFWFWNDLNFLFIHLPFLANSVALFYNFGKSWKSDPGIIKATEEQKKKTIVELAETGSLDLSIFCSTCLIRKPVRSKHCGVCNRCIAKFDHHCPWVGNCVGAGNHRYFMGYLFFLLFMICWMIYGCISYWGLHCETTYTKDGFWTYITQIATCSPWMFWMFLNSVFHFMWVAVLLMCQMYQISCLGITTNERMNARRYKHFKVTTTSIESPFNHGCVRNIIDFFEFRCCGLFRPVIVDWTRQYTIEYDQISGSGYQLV
inactive: [3] 0.197 | [5] 0.011 | [13] -0.082 | [7] -0.247 | [1] -0.066 | [2] -0.027 | IRAK-1-4 Inhibitor I 0.205 | [8] -0.063 | ralimetinib 0.077 | [14] 0.047 | [15] -0.001 | [10] 0.161 | [11] -0.171 | [16] -0.067 | [12] -0.032

WAS (UniProt P42768)
Chain of UniProt P42768 (P42768 whole entry, looked up): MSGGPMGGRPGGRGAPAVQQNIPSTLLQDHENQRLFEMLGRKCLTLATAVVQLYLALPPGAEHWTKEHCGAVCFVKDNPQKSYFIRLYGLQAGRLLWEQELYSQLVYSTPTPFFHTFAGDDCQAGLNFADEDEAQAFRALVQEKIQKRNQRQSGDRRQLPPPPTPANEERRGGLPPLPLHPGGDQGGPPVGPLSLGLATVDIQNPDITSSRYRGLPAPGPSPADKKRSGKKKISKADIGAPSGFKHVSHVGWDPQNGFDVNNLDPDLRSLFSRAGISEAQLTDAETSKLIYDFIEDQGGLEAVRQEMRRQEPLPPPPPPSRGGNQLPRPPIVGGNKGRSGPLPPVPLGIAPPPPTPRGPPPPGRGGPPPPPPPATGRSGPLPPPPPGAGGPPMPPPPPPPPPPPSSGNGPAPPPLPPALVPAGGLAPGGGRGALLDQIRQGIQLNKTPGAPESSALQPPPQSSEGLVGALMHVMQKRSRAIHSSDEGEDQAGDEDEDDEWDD
inactive: erlotinib 0.023 | [4] 0.074 | [6] -0.149 | [1] 0.007 | [2] 0.026 | ibrutinib -0.06 | [9] -0.01 | [15] 0.071 | [10] 0.143
